# Test results: PubChem BioAssay
# Calls of active or inactive are those of the source.
# Key:
# [1] = binders of probe aFSTL3 on microarray, primary screen, stem cell growth factor project, biochemical, small-molecule microarray, fluorescence 635/667 (AID 1064); details: higher = more signal;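 note: measures binding of the biotinylated anti-FSTL3 antibody to printed compounds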
# [2] = binders from COS7 lysate, DM2A8 probe, primary screen, torsin A project, cell lysate, small-molecule microarray, fluorescence 635/667 (AID 1065); details: higher = more signal, COS7 lysate expressing mutant human TOR1A
# [3] = binders of probe aFGF2 on microarray, primary screen, stem cell growth factor project, biochemical, small-molecule microarray, fluorescence 635/667 (AID 1067); details: higher = more signal;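 note: measures binding of biotinylated aFGF2 protein to printed compounds on slides; z-score merges feature fluorescence and signal-to-noise across triplicate slides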
# [4] = binders of probe aFGF10 on microarray, primary screen, stem cell growth factor project, biochemical, small-molecule microarray, fluorescence 635/667 (AID 1071); details: higher = more signal;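 note: score merges 667 nm spot intensity and signal to noise from triplicate slides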
# [5] = molecular target: Neurogenic locus notch homolog protein 2 (Homo sapiens) (UniProt Q04721); test: Notch2 binders on small-molecule microarrays, primary screen, biochemical, small-molecule microarray, 635 nm fluorescence, stem cell growth factors (AID 1073); details: Notch2 binding, higher = more signal
# Chain of Neurogenic locus notch homolog protein 2 (Homo sapiens) (Q04721 whole entry, looked up, canonical isoform): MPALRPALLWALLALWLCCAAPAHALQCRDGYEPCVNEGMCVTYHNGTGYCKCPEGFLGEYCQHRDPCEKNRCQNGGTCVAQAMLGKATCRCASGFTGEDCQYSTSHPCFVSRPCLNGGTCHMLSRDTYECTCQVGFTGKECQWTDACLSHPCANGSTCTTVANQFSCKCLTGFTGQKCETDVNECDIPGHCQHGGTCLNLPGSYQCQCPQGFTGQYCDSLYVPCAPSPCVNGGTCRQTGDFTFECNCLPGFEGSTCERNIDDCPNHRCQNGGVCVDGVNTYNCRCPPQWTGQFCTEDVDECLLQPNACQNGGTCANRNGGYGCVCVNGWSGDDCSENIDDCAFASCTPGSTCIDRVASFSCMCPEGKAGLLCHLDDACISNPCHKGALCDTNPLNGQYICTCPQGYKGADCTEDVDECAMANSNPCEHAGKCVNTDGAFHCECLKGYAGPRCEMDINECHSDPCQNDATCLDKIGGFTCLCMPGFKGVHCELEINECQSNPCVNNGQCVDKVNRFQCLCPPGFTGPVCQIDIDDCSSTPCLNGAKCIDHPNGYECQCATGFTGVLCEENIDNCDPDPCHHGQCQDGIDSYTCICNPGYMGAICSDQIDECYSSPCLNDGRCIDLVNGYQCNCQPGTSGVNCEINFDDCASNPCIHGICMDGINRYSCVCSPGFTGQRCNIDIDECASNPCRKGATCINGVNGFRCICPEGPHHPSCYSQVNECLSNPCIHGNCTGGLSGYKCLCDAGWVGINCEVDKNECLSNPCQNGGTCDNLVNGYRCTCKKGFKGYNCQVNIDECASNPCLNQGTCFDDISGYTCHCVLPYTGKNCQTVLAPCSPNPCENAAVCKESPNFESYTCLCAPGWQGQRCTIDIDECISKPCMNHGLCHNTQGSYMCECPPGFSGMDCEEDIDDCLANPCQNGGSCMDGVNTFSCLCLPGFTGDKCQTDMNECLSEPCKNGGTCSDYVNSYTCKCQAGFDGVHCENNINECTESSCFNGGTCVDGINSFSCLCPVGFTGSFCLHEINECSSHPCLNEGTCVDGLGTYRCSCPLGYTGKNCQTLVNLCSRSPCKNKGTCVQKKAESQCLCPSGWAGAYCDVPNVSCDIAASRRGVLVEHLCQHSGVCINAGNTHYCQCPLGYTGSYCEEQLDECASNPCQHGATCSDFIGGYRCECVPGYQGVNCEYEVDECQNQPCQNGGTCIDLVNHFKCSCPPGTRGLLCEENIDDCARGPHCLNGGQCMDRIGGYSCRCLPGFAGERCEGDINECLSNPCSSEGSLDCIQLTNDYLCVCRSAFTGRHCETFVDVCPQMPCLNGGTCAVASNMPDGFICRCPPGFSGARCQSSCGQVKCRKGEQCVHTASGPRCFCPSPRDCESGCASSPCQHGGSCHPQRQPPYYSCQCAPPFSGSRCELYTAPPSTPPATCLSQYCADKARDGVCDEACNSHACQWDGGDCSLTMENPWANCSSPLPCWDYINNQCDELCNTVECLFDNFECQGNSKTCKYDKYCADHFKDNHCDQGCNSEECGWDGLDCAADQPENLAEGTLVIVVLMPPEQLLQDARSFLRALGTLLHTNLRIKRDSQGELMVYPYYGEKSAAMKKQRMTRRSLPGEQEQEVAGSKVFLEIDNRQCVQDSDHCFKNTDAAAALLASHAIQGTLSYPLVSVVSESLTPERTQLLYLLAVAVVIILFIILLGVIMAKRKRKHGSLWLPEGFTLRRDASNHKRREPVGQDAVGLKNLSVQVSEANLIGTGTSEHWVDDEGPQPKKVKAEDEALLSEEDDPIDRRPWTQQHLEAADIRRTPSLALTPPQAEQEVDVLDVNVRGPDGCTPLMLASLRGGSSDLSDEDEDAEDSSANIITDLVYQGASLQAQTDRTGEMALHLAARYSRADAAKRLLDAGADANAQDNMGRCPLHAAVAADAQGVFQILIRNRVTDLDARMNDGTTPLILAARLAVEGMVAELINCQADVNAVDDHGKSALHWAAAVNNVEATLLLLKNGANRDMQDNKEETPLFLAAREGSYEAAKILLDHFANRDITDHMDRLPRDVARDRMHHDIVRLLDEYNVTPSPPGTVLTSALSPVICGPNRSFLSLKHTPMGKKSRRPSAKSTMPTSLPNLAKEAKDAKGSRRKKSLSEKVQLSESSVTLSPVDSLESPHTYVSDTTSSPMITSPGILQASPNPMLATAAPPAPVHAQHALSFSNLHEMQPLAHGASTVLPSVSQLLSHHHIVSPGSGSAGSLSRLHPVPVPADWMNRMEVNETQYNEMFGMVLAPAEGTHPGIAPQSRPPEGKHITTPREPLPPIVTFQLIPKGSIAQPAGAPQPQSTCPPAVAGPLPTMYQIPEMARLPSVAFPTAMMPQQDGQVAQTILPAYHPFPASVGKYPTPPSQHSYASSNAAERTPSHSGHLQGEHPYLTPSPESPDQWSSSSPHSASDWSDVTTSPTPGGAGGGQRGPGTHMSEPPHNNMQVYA
# [6] = molecular target: Pro-neuregulin-1, membrane-bound isoform (Homo sapiens) (UniProt Q02297); test: NRG1 binders on small-molecule microarrays, primary screen, psychiatric disease protein project, biochemical, small-molecule microarray, fluorescence 635/667 (AID 1075); details: NRG1 binding, 635 nm fluorescence, higher = more signal;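 note: score combines 667 nm spot fluorescence with signal to noise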
# Chain of Pro-neuregulin-1, membrane-bound isoform (Homo sapiens) (Q02297 whole entry, looked up, the tested form may be a part, canonical isoform): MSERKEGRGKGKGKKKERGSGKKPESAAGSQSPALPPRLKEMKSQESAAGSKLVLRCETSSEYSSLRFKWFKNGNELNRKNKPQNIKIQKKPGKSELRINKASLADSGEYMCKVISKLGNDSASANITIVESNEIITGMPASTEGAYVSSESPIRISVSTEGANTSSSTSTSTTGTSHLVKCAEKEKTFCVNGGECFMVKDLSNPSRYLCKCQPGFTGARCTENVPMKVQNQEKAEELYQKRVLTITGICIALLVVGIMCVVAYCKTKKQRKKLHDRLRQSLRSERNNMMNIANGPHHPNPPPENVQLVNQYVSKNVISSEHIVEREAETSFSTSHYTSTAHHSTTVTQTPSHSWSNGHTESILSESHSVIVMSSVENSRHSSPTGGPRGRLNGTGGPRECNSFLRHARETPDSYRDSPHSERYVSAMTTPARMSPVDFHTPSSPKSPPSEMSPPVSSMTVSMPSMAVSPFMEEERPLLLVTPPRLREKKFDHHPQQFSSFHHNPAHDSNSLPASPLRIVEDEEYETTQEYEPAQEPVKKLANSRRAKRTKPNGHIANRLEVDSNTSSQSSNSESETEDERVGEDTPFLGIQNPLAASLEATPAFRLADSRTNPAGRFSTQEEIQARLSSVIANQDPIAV
# [7] = system: Neuregulin-1 EGF-like domain; test: binders of neuregulin-1 EGF-like domain, primary screen, biochemical, small-molecule microarray, 635 nm fluorescence (AID 1081); details: small-molecule microarray binding, higher = more signal;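 note: binding of the protein to compounds printed on small-molecule microarray slides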
# [8] = FRG1 promoter luciferase signal modulators, primary screen, FRG1 inhibition for FSHD, cell-based, C2C12 myotubes, firefly/Renilla luciferase, luminescence (AID 1084); details: higher = more signal, called active from +8 up or from −8 down
# [9] = binders of probe aFST on microarray, primary screen, stem cell growth factor project, biochemical, small-molecule microarray, fluorescence 635/667 (AID 1086); details: higher = more signal;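 note: score merges 667 nm fluorescence with signal-to-noise of each printed compound spot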
# [10] = binders of probe aHhip on microarray, primary screen, stem cell growth factor project, biochemical, small-molecule microarray, fluorescence 635/667 (AID 1087); details: higher = more signal;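 note: score merges spot fluorescence at 667nm with spot signal to noise ratio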
Structure (SMILES),composite z-score [1],composite z-score [2],composite z-score [3],composite z-score [4],composite z-score [5],composite z-score [6],composite z-score [7],z-score [8],composite z-score [9],composite z-score [10]
COc1ccc([Si](C)(C)[C@H]2[C@H](CCn3cc([C@H](O)c4ccccc4)nn3)O[C@@]3(C(=O)N(C)c4ccccc43)[C@@H]2C)cc1,0.0044,0.165,-0.0418,-0.209,-0.623,0.104,0.553,-1.36 (inactive),-0.619,-0.199
[N-]=[N+]=Nc1ccccc1C[C@@]1(C(=O)N2CCCCC2)N=C(c2ccc(OCCCO)cc2)O[C@@H]1c1ccccc1,0.155,1.1,0.0137,0.763,1.47,1.74,1.11,-4.6 (inactive),0.884,0.0873
OB1C=CCC(CCc2ccccc2)O1 (stereo not given),0.0393,-0.334,-0.0883,-0.254,-0.809,-0.995,-0.989,-0.209 (inactive),-0.393,-0.132
[N-]=[N+]=NCc1ccccc1[C@@H]1OC(c2ccc(OCCCO)cc2)=N[C@]1(CCS(=O)(=O)c1ccccc1)C(N)=O,0.339,0.852,0.175,0.647,1.33,2.06,1.34,1.81 (inactive),1.71,-0.165
COc1ccc([Si](C)(C)[C@H]2[C@H](CCO)O[C@@]3(C(=O)N(Cc4ccccc4)c4ccc(N5CCCCC5=O)cc43)[C@@H]2C)cc1,-0.347,0.455,-0.0428,0.74,0.333,0.39,0.909,-2.44 (inactive),-0.227,-0.0645
C#CCOc1ccc(C[C@@H](C(=O)OC)N(CC#C)[C@@H](/C=C/C2CC2)[C@H](O)Cc2ccccc2)cc1,0.282,-1,-0.198,-0.207,-1.12,-0.294,-0.0146,-4.34 (inactive),-0.353,-0.0994
COc1cc(CO)cc(I)c1O[C@H]1C=C(C(=O)NCCO)C[C@@H](N(C(=O)c2cc3ccccc3oc2=O)C2CCCCCC2)[C@@H]1O,-0.386,0.419,-0.0935,0.661,0.511,-0.19,-0.52,-0.738 (inactive),-0.0938,0.0646
O=C1OCCC=C[C@H]2OC34C=CCN(c5ccc(Cl)cc5)C(=O)[C@H]3N(CCCO)C(=O)[C@@H]4C12 (stereo not given in full),0.189,-0.771,-0.104,-0.144,-0.678,-0.602,-0.366,0.923 (inactive),-0.155,-0.236
CCOc1ccc(N2C(=O)CSC2c2cccc([N+](=O)[O-])c2)cc1 (stereo not given),-0.368,-0.113,0.0525,0.839,1.22,1.64,1.29,0.541 (inactive),0.569,-0.199
CCN(CC)c1ccc(N2CC=CC34O[C@@H]5C=CCOC(=O)[C@@H]5[C@H]3C(=O)N(CCCCCCO)[C@@H]4C2=O)cc1 (stereo not given in full),0.52,0.19,-0.167,-0.631,-0.489,1.87,1.46,-0.766 (inactive),-0.263,-0.0296
Cc1ccc(C2C3C(=O)CC4C(=O)N(c5ccccc5)C(=O)C4C3CN2S(=O)(=O)c2ccc(C)cc2)cc1 (stereo not given),0.469,0.204,0.292,0.59,1.57,1.25,1.32,0.0035 (inactive),1.58,0.365
COC(=O)[C@@]1(Cc2ccc(OC)cc2)[C@H]2c3cc(C(=O)N4CCCC4)n(CCc4ccc(O)c(O)c4)c3C[C@H]2CN1C(=O)c1ccccc1,1.65,0.269,0.0215,0.0359,1.33,2.26,1.11,2.61 (inactive),0.939,-0.156
COc1cc(OC)c(C(O)C2C=CC3C(=O)NC(=O)C3N2Nc2ccccn2)cc1Br (stereo not given),0.159,0.56,-0.0494,0.561,1.24,1.48,1.44,1.21 (inactive),0.0594,-0.141
COc1ccc(C#Cc2ccc3c(c2)[C@]2(C(=O)N3)[C@H](c3ccc(O)cc3)N3[C@H](c4ccccc4)[C@H](c4ccccc4)OC(=O)[C@H]3[C@@H]2C(=O)N2CCc3cc(OC)c(OC)cc3C2)cc1,-0.284,0.0877,0.0106,0.355,0.84,1.32,1.26,1.46 (inactive),0.464,0.0505
COc1ccc([C@H]2OC[C@@H]3CCC(=O)N32)cc1,-0.136,0.428,-0.169,0.733,0.471,0.0194,1.19,0.0543 (inactive),0.664,-0.0581
CCCCCCc1nc(-c2ccc(-c3ccc(Cl)c(Cl)c3)o2)c(C)c2c1[Si](C(C)C)(C(C)C)OC2,-0.495,-0.866,-0.144,-0.475,-0.363,0.0643,-0.416,0.333 (inactive),-0.0878,0.0505

Structure (SMILES),composite z-score [1],composite z-score [2],composite z-score [3],composite z-score [4],composite z-score [5],composite z-score [6],composite z-score [7],z-score [8],composite z-score [9],composite z-score [10]
C=CC[C@]1(C(N)=O)COC(c2ccc(OCCCO)cc2)=N1,-0.123,0.38,-0.0407,0.282,0.85,0.0632,1.09,-0.25 (inactive),0.418,-0.0645
C=CC[C@]12N=C(c3ccc(OCCCO)cc3)O[C@H]1c1ccccc1N(CCS(=O)(=O)c1ccccc1)C2=O,0.288,-0.312,0.0124,-0.0268,1.07,1.13,1.32,-3.1 (inactive),0.0964,-0.3
Cc1ccc([C@H]2C(C(=O)O)=CCN2S(=O)(=O)c2ccc(C)cc2)cc1,-0.0451,0.0722,-0.0271,0.231,0.539,1.24,1.1,-0.186 (inactive),0.224,-0.0305
C=CCNC(=O)[C@@H]1[C@H]2C(=O)O[C@H](c3ccccc3)[C@H](c3ccccc3)N2[C@H](c2ccc(OCCO)cc2)[C@@]12C(=O)N(C(=O)OCCOC)c1ccc(C#CCC(C(=O)OC)C(=O)OC)cc12,-0.426,1.25,0.0408,1.05,1.1,1.48,1.12,1.26 (inactive),0.88,0.386
Cc1ccc(/C=C/C=O)cc1,0.16,-0.513,-0.0704,0.2,-0.516,-0.0188,-0.452,0.944 (inactive),-0.0522,0.0156
CN(C)C(=O)[C@]1(Cc2ccccc2)N=C(c2ccc(OCCCO)cc2)O[C@@H]1c1ccccc1N=[N+]=[N-],0.303,0.746,0.0797,0.618,1.33,1.56,1.13,0.336 (inactive),0.532,0.0749
OCCCC1=CC(C2CC2)N(Cc2cccc(OC(F)(F)F)c2)CC1 (stereo not given),-0.367,0.406,-0.208,-0.771,-0.464,-0.106,0.677,0.606 (inactive),-0.658,-0.0373
CN1CCC(CCCO)=CC1c1cccs1 (stereo not given),-0.017,0.0383,-0.159,-0.959,-1.01,0.968,0.72,0.159 (inactive),-0.142,-0.0491
COC(=O)[C@]1(CCC(=O)OC(C)(C)C)N=C(c2ccc(OCCCO)cc2)O[C@@H]1c1ccccc1,1.11,-0.522,0.0679,-0.87,-0.668,0.791,1.14,-2.62 (inactive),-0.159,-0.233
C=CC[C@]1(C(=O)NCc2ccccc2)N=C(c2ccc(OCCCO)cc2)O[C@H]1c1ccccc1CN=[N+]=[N-],0.0143,0.234,0.053,0.505,1.54,1.05,1.11,-2.43 (inactive),1.02,0.0854
C=CC1c2cc(O)c(OC)cc2CCN1Cc1cccc(OC(F)(F)F)c1 (stereo not given),0.335,-0.145,-0.103,-0.605,-0.137,1.59,1.1,0.385 (inactive),-0.108,-0.268
COc1ccc(CCNC(=O)[C@@]2(C)c3ccccc3C(=O)N(c3ccc(C)cn3)[C@H]2c2ccc(CO)cc2)cc1,-0.561,-0.997,-0.171,-0.516,-0.859,0.884,1.34,1.07 (inactive),-0.389,-0.13
CCCNC(=O)[C@@]1(Sc2ccc(C)cc2)CC(=O)N(Cc2ccccc2C(F)(F)F)[C@@H]1c1ccc(CO)cc1I,-0.0981,2.46,-0.0583,-0.0686,0.267,1.22,1.07,-0.267 (inactive),0.574,-0.0346
O=C1C2C=CC(C(O)c3c(F)cccc3Cl)N(Nc3ccccc3F)C2C(=O)N1c1ccccc1 (stereo not given),0.472,0.374,0.11,0.574,1.65,1.37,1.15,-3.2 (inactive),1.04,0.113
C=CCN1C(=O)[C@]2(O[C@H](CCO)[C@@H]([Si](C)(C)c3ccc(OC)cc3)[C@@H]2C)c2cc(N(C=O)c3ccccc3)ccc21,0.0147,0.109,-0.0583,0.26,0.425,0.495,0.903,-2.69 (inactive),0.359,0.0021
COc1ccc(C(O)C2C=CC3C(=O)N(C)C(=O)C3N2N(c2ccccc2)c2ccccc2)c2ccccc12 (stereo not given),0.249,0.643,0.0346,0.412,0.295,0.85,0.894,-0.14 (inactive),0.284,0.576
